Laboratory results published in PMC7862700, “An all-to-all approach to the identification of sequence-specific readers for epigenetic DNA modifications on cytosine”.

Legend:
Experiment in all cases: DAPPL (digital affinity profiling via proximity ligation, sequencing); 10 mM Tris-HCl pH 7.5, 50 mM NaCl, 1 mM DTT, 4% glycerol, room temperature, 30 min; GST-TFs on glutathione beads, 16-mer random dsDNA library, 0.1% formaldehyde crosslink after washing; high values mean tight binding
Conditions in all cases: protein: recombinant; tags: N-terminal GST; dsDNA, one strand shown
FLI1 = molecular target: T1, FLI1 (Homo sapiens, UniProt Q01543 1-452)
T1 sequence: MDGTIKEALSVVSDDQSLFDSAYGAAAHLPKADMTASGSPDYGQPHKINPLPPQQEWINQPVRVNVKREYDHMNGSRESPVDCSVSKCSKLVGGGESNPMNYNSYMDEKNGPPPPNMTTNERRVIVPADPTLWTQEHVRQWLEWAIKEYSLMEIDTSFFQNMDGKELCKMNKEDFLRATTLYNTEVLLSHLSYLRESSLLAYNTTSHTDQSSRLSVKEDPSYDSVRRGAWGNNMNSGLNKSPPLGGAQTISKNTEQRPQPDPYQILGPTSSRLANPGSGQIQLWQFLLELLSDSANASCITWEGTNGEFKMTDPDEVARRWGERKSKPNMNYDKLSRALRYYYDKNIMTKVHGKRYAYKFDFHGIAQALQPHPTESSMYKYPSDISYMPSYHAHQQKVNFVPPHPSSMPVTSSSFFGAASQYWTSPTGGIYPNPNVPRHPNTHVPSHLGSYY
Procedure, shortened: (§1)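 Pools were built from human transcription factors expressed in yeast as GST fusions, captured on glutathione beads and DNA-barcoded, along with a tag-only sample. Incubation with 200 nmole of a 16-mer random double-stranded DNA library lasted 30 min at room temperature in Tris/NaCl/DTT/glycerol buffer, and was followed by washing, 0.1% formaldehyde crosslinking, proximity ligation, PCR amplification and Illumina NextSeq500 sequencing. Binding signal is the quotient of each hexamer's read frequency for a factor and its frequency for the tag-only sample.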

ELK1 = molecular target: T2, ELK1 (Homo sapiens, UniProt P19419 1-428)
T2 sequence: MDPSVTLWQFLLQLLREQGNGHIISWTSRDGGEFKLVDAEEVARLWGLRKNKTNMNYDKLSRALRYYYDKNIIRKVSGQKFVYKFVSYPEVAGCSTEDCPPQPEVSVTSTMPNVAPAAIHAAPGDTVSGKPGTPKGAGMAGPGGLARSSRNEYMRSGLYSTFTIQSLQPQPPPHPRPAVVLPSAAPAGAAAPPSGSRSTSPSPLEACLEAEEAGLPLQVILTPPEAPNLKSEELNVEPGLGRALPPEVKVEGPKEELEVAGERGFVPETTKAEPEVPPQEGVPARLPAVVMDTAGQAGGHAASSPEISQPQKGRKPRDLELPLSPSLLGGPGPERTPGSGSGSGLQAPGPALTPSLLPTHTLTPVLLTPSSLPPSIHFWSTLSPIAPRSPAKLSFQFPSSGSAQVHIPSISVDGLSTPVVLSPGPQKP
Procedure, shortened: as §1

GABPA = molecular target: T3, GABPA (Homo sapiens, UniProt Q06546 1-454)
T3 sequence: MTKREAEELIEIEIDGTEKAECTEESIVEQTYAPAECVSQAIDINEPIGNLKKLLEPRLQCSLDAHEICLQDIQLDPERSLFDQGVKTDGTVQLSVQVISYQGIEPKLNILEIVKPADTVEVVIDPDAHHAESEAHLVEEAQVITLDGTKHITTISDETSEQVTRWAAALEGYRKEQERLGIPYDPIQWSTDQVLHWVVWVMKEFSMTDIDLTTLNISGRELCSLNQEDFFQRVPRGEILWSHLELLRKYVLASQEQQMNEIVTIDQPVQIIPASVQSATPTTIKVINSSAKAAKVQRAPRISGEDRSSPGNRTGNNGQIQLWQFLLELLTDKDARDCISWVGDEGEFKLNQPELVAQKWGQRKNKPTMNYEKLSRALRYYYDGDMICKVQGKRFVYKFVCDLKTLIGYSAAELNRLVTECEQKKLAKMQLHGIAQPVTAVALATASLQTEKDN
Procedure, shortened: as §1

ERG = molecular target: T4, ERG (Homo sapiens, UniProt P11308 1-479)
T4 sequence: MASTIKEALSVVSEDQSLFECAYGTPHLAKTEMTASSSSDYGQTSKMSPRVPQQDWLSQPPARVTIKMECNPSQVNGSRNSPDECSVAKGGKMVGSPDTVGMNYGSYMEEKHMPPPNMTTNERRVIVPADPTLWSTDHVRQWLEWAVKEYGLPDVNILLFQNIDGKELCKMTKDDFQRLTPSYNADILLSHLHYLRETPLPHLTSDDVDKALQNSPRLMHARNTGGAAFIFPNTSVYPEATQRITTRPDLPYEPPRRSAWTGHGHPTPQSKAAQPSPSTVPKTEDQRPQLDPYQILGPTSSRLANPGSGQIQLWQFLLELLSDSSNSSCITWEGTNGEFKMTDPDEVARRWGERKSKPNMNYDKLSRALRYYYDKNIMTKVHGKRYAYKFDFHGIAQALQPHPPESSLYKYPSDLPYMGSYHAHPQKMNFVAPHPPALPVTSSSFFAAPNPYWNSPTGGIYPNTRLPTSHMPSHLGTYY
Procedure, shortened: as §1

ELF1 = ELF1 (Homo sapiens, UniProt P32519 1-619)
Chain of ELF1 (P32519 whole entry): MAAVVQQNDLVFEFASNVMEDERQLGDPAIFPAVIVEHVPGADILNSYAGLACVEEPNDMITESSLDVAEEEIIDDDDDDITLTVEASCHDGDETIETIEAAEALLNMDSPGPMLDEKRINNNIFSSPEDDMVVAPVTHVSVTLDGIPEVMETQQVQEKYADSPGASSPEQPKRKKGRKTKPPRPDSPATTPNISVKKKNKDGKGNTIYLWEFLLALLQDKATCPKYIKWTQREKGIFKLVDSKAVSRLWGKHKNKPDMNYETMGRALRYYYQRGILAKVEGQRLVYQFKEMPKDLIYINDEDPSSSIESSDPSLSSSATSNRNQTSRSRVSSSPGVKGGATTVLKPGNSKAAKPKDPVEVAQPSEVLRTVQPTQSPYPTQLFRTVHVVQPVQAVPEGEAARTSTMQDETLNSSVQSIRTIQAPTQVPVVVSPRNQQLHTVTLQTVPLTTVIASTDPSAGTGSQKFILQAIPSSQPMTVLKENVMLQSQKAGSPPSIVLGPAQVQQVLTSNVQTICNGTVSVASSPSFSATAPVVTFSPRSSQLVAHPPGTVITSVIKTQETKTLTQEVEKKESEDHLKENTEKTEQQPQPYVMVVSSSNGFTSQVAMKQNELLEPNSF
Procedure, shortened: as §1

EHF = molecular target: T5, EHF (Homo sapiens, UniProt Q9NZC4 1-300)
T5 sequence: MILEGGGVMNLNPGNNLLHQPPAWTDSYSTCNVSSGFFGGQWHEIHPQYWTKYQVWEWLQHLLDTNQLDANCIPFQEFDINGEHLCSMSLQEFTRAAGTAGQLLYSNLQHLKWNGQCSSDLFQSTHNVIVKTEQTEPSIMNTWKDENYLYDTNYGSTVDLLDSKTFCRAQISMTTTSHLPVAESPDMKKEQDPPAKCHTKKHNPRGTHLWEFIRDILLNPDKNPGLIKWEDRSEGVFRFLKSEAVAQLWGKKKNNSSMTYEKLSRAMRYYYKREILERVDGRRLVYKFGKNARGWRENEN
Procedure, shortened: as §1

SPI1 = SPI1 (Homo sapiens, UniProt P17947 1-270)
Procedure, shortened: as §1

SPIB = SPIB (Homo sapiens, UniProt Q01892 1-262)
Chain of SPIB (Q01892 whole entry): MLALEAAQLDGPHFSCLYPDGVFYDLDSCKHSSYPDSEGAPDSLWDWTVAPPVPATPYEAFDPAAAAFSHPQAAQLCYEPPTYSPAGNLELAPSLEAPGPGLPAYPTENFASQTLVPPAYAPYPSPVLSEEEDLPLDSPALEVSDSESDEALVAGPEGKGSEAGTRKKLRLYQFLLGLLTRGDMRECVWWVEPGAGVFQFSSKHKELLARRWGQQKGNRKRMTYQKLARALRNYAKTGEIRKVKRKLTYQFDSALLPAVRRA
Procedure, shortened: as §1

ELK3 = molecular target: T6, ELK3 (Homo sapiens, UniProt P41970 1-407)
T6 sequence: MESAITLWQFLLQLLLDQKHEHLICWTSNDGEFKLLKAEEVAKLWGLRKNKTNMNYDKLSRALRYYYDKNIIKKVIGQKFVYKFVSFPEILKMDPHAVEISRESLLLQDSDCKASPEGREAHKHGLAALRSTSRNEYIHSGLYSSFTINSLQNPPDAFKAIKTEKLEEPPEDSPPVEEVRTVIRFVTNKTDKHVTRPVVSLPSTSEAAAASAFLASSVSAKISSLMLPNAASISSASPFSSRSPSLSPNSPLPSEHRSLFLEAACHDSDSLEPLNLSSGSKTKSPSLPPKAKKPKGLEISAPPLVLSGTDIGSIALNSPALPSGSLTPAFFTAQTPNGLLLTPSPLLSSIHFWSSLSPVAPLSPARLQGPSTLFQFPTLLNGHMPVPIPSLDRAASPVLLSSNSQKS
Procedure, shortened: as §1

FEV = molecular target: T7, FEV (Homo sapiens, UniProt Q99581 1-238)
T7 sequence: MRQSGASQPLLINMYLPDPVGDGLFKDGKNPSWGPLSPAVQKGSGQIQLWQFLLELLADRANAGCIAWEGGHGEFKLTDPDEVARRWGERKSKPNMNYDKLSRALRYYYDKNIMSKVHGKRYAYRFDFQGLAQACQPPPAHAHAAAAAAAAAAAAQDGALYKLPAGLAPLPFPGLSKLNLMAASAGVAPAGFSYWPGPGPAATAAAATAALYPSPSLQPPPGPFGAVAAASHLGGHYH
Procedure, shortened: as §1

ETV5 = ETV5 (Homo sapiens, UniProt P41161 1-510)
Chain of ETV5 (P41161 whole entry): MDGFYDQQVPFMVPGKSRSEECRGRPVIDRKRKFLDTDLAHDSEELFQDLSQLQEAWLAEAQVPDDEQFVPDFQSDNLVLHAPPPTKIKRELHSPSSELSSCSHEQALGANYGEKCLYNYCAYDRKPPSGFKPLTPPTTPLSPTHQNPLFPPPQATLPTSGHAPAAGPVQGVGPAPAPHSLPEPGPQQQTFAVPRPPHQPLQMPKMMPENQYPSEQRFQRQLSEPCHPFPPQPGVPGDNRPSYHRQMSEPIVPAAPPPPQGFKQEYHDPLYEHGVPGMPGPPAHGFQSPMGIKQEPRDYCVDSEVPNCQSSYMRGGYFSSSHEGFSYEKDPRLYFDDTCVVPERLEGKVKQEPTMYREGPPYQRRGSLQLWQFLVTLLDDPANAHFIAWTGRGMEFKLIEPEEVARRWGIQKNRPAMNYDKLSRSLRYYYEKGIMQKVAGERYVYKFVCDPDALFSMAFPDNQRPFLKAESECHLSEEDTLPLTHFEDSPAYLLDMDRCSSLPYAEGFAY
Procedure, shortened: as §1

SPIC = molecular target: T8, SPIC (Homo sapiens, UniProt Q8N5J4 1-248)
T8 sequence: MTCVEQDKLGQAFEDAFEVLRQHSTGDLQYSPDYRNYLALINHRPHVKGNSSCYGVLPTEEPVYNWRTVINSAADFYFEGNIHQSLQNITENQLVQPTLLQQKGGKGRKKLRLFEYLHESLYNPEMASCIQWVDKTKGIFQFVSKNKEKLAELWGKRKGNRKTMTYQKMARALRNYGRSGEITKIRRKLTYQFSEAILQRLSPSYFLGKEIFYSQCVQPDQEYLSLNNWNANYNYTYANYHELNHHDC
Procedure, shortened: as §1

ELF4 = ELF4 (Homo sapiens, UniProt Q99607 1-663)
Chain of ELF4 (Q99607 whole entry): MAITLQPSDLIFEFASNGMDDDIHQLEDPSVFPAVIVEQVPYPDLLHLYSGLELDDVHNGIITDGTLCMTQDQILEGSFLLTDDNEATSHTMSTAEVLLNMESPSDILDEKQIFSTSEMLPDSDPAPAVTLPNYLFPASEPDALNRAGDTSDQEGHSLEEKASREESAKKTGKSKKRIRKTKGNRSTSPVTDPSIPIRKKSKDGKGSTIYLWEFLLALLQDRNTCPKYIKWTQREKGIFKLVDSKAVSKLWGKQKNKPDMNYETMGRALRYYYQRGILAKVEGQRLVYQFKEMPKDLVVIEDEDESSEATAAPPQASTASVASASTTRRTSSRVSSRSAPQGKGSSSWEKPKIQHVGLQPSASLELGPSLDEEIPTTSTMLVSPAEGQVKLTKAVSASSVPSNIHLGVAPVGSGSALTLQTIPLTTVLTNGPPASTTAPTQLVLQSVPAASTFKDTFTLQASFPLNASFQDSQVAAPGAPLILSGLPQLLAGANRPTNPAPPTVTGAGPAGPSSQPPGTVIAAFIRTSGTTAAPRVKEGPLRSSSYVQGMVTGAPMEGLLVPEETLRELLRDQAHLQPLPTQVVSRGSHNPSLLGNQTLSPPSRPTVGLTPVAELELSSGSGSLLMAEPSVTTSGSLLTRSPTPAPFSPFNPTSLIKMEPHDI
Procedure, shortened: as §1

ELK4 = molecular target: T9, ELK4 (Homo sapiens, UniProt P28324-2 1-405)
T9 sequence: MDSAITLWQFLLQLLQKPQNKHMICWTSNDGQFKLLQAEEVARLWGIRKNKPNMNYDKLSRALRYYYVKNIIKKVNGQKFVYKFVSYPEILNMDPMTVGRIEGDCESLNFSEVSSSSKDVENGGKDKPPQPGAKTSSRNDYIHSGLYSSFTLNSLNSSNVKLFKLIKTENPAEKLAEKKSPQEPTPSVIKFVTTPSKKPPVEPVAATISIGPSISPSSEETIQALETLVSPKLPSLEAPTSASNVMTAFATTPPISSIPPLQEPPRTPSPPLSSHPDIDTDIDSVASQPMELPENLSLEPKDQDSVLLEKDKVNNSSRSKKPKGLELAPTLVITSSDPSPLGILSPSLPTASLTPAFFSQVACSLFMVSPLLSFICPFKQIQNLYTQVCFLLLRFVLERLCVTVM
Procedure, shortened: as §1

ETV2 = molecular target: T10, ETV2 (Homo sapiens, UniProt O00321 1-342)
T10 sequence: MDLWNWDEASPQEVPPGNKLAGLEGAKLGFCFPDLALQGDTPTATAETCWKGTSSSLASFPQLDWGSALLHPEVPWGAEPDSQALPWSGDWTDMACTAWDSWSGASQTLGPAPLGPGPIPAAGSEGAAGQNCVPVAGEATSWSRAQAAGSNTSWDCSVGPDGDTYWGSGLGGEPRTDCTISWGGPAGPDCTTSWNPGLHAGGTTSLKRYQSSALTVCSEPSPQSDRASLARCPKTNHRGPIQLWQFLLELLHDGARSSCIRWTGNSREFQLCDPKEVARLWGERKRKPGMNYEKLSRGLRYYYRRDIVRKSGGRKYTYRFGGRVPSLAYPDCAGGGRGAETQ
Procedure, shortened: as §1

ELF3 = molecular target: T11, ELF3 (Homo sapiens, UniProt P78545 1-371)
T11 sequence: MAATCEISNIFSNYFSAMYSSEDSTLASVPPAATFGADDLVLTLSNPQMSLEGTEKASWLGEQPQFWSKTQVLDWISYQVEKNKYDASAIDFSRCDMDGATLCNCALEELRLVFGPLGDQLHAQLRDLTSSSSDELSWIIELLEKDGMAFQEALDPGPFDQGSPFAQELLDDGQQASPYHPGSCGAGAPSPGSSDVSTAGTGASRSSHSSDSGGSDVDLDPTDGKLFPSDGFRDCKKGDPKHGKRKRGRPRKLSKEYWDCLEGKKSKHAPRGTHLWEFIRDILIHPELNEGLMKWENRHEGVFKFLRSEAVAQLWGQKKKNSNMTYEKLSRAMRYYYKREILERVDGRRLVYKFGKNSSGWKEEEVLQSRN
Procedure, shortened: as §1

ETV1 = ETV1 (Homo sapiens, UniProt P50549 1-477)
Chain of ETV1 (P50549 whole entry): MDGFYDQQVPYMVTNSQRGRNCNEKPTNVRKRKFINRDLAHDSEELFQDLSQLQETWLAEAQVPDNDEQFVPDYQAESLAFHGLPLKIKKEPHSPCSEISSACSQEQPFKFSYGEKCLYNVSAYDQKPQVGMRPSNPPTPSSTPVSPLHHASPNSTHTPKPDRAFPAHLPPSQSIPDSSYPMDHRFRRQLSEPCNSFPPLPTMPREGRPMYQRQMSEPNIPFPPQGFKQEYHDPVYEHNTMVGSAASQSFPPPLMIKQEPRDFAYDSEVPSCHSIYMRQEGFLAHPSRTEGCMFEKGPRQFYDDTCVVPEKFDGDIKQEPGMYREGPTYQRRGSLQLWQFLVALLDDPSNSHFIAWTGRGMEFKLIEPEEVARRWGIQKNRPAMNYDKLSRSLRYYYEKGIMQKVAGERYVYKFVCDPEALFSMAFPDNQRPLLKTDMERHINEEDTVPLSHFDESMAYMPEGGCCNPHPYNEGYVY
Procedure, shortened: as §1

CTGCGT
binding signal (FLI1): 1.12 fold enrichment (6-mer frequency, TF over GST control)
binding signal (ELK1): 1.15 fold enrichment (6-mer frequency, TF over GST control)
binding signal (GABPA): 1.16 fold enrichment (6-mer frequency, TF over GST control)
binding signal (ERG): 1.13 fold enrichment (6-mer frequency, TF over GST control)
binding signal (ELF1): 1.17 fold enrichment (6-mer frequency, TF over GST control)
binding signal (EHF): 1.18 fold enrichment (6-mer frequency, TF over GST control)
binding signal (SPI1): 1.16 fold enrichment (6-mer frequency, TF over GST control)
binding signal (SPIB): 1.12 fold enrichment (6-mer frequency, TF over GST control)
binding signal (ELK3): 1.24 fold enrichment (6-mer frequency, TF over GST control)
binding signal (FEV): 1.07 fold enrichment (6-mer frequency, TF over GST control)
binding signal (ETV5): 1.09 fold enrichment (6-mer frequency, TF over GST control)
binding signal (SPIC): 1.31 fold enrichment (6-mer frequency, TF over GST control)
binding signal (ELF4): 1.09 fold enrichment (6-mer frequency, TF over GST control)
binding signal (ELK4): 1.3 fold enrichment (6-mer frequency, TF over GST control)
binding signal (ETV2): 1.09 fold enrichment (6-mer frequency, TF over GST control)
binding signal (ELF3): 1.07 fold enrichment (6-mer frequency, TF over GST control)
binding signal (ETV1): 1.11 fold enrichment (6-mer frequency, TF over GST control)

GCGTCC
binding signal (FLI1): 1.26 fold enrichment (6-mer frequency, TF over GST control)
binding signal (ELK1): 1.27 fold enrichment (6-mer frequency, TF over GST control)
binding signal (GABPA): 1.27 fold enrichment (6-mer frequency, TF over GST control)
binding signal (ERG): 1.28 fold enrichment (6-mer frequency, TF over GST control)
binding signal (ELF1): 1.26 fold enrichment (6-mer frequency, TF over GST control)
binding signal (EHF): 1.22 fold enrichment (6-mer frequency, TF over GST control)
binding signal (SPI1): 1.23 fold enrichment (6-mer frequency, TF over GST control)
binding signal (SPIB): 1.3 fold enrichment (6-mer frequency, TF over GST control)
binding signal (ELK3): 1.29 fold enrichment (6-mer frequency, TF over GST control)
binding signal (FEV): 1.36 fold enrichment (6-mer frequency, TF over GST control)
binding signal (ETV5): 1.16 fold enrichment (6-mer frequency, TF over GST control)
binding signal (SPIC): 1.23 fold enrichment (6-mer frequency, TF over GST control)
binding signal (ELF4): 1.2 fold enrichment (6-mer frequency, TF over GST control)
binding signal (ELK4): 1.25 fold enrichment (6-mer frequency, TF over GST control)
binding signal (ETV2): 1.08 fold enrichment (6-mer frequency, TF over GST control)
binding signal (ELF3): 1.37 fold enrichment (6-mer frequency, TF over GST control)
binding signal (ETV1): 1.26 fold enrichment (6-mer frequency, TF over GST control)
